Sfp inh: qHTS Assay for Inhibitors of Bacillus subtilis Sfp phosphopantetheinyl transferase (PPTase); Potency, µM, most hits filed as inhibitors; Biochemical Sfp PPTase activity, qHTS; AID 1490, 2009; 4'-phosphopantetheinyl transferase ffp (Bacillus subtilis), Q9F4F7; actives 3.5% (n = 310,000);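 note: the enzyme is Sfp with the accession as filed and its product quenches rhodamine fluorescence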
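Step 1, compound plus 15 nM Sfp-PPTase, 15 min, room temperature. Step 2, add rhodamine-CoA (5 uM) and BHQ-2-YbbR (12.5 uM). Step 3, read 525/598 nm fluorescence at 0 and 30 min.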
Tau fibril ThT: qHTS for Inhibitors of Tau Fibril Formation, Thioflavin T Binding | Microtubule-associated protein tau (Homo sapiens), P10636 | recombinant tau K18 P301L, heparin-induced fibrillization, ThT fluorescence | Potency, µM (titrated, usually from 57.4 µM), most hits filed as inhibitors | actives 2.1% (n = 270,000) | AID 1460, 2008; note: nearly all actives have a fitted effect of over 55% in size
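Using a mix of unlabeled (15 uM) and Alexa 594-labeled (0.24 uM) tau K18 P301L, heparin-triggered fibrillization over 6 hr at 37 C was scored by ThT fluorescence.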
Coupling enz: qHTS Assay for Inhibitors of Fructose-1,6-bisphosphate Aldolase from Giardia Lamblia: Coupling assay counterscreen; actives 0.67% (n = 290,000); activity change, negative = inhibition, % at 58.2 µM, hits read low; coupling enzyme system counterscreen, AmpLite Red fluorescence; in the data active = activity change below about -30%
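Final compound at 57.5 uM, incubated 10 min at RT with coupling enzyme reagent (glyceraldehyde-3-phosphate), then 20 min with substrate and AmpLite Red detection. Fluorescence read at 525/598 nm; tests interference with the coupling assay, not aldolase inhibition.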
G9a block: qHTS Assay for Inhibitors of Histone Lysine Methyltransferase G9a; Histone-lysine N-methyltransferase EHMT2 (Homo sapiens), Q96KQ7; G9a H3K9 monomethylation, AlphaScreen, 2 h; Potency, µM (top dose mostly 102 µM), hits mostly inhibitors; actives 8.8% (n = 350,000); AID 504332, 2011; note: nearly all actives have a fitted effect of over 75% in size
Target sequence (Q96KQ7 913-1193 limits assumed): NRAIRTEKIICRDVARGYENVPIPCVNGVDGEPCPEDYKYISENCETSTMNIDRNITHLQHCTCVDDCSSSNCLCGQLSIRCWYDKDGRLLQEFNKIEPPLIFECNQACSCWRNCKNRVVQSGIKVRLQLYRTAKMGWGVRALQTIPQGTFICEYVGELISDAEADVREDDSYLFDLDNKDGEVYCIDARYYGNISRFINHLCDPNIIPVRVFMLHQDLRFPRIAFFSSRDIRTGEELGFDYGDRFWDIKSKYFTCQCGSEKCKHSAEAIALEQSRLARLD
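Signal arises when biotinylated H3K9 peptide, once monomethylated, bridges streptavidin donor and antibody-captured acceptor beads. Enzyme at 20 nM was preincubated 15 min with test compounds; peptide 500 nM and SAM 20 uM then reacted for 2 h.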
Tau FP inhib: qHTS for Inhibitors of Tau Fibril Formation, Fluorescence Polarization. K18 P301L tau heparin fibrillization, Alexa594 FP, 6 h. Potency, µM (doses to about 57.7 µM), most hits filed as inhibitors. actives 0.39% (n = 280,000); note: nearly all actives have a fitted effect of over 55% in size
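Heparin (20 uM) drove fibril formation of recombinant tau K18 P301L, 15 uM unlabeled with 0.24 uM Alexa 594 label, for 6 hr at 37 C in 100 mM sodium acetate pH 7. Fluorescence polarization (555/632 nm) read 1 hr after 30 uM ThT.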
Tau fluor cs: Counterscreen qHTS for Inhibitors of Tau Fibril Formation, Fluorescence Polarization; Potency, µM (series often up to 57.7 µM); tau K18 P301L (four-repeat tau fragment) Alexa594 fluorescence, heparin fibrillization; actives 0.93% (n = 280,000); note: nearly all actives have a fitted effect of over 55% in size
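Human K18 P301L tau (15 uM unlabeled plus 0.24 uM Alexa 594-labeled, final) in 100 mM sodium acetate pH 7 was mixed with compound and 20 uM heparin and incubated 6 hr at 37 C.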
Large screens that a line does not name were inactive. This is a sample that favours compounds with a hit; in the whole collection about 11% have one here. Unless noted, calls come from the whole dose curve; as a rule, active = well fitted curve in the direction sought with a large enough effect; inconclusive = small, poorly fitted or top-dose-only effect, or another doubt; inactive = no such curve, though single readings can be large; an effect the other way counts as inactive or inconclusive.

O=C(Nc1ccc([N+](=O)[O-])cc1)Nc1ccc(N2CCOCC2)c2nonc12	Tau fibril ThT 0.89µM, G9a block inconclusive, Tau fluor cs inconclusive
CCOC(=O)C1=C(CN(CC)Cc2ccccc2)NC(=O)NC1c1ccc(Cl)cc1 (centres undefined)	Tau fibril ThT inconclusive (no result: Sfp inh, Coupling enz)
COc1ccc(OCC(=O)NNC(=S)NC(=O)c2ccc([N+](=O)[O-])cc2)cc1	Sfp inh 31.6µM, G9a block 1.12µM (no result: Tau fibril ThT, Tau FP inhib, Tau fluor cs)
Cc1ccc(OCC(=O)Nc2nnc(S(=O)(=O)N3CCc4ccccc43)s2)cc1	Tau fibril ThT inconclusive (no result: Sfp inh, Coupling enz)
CCCCc1ccc(NC(=O)CSC2=NN3CCCC(=O)N=C3S2)cc1	none (no result: Tau fibril ThT, Tau FP inhib, Tau fluor cs)
O=C(O)c1ccc(/C=N/NC(=O)C2CC2(c2ccccc2)c2ccccc2)cc1 (centres undefined)	none
Cc1ccc(C)c(Nc2c([N+](=O)[O-])cc(C(=O)N3CC(=O)Nc4ccccc43)cc2[N+](=O)[O-])c1	Tau fibril ThT inconclusive, G9a block 18µM

Compound activity (PubChem BioAssay)
